Source: PubChem BioAssay AID939 (National Center for Advancing Translational Sciences (NCATS), 2007)
Results filed as inconclusive are left out. The source made the active and inactive calls. Calls follow the shape of the dose curve; as a rule, active = well fitted activation curve with a large enough effect in the main read-out, with a control signal flat; inconclusive = small, poorly fitted or top-dose-only effect, or effect the other way, or a change in a side signal; inactive = no such curve, though single readings can be large or run the other way.

Legend:
[1] = Confirmation Concentration-Response Assay for Agonists of the Thyroid Stimulating Hormone Receptor; conditions: HEK293 TSHR-CNG cells, membrane potential dye, cAMP; measured here: parental HEK293 counter-screen max; as to activation: % of control where 0% means no effect
In short: (§1)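 A cyclic nucleotide gated channel serves as cAMP sensor in HEK 293 cells stably carrying TSHR, with depolarization detected by fluorescent dye at 590 nm after 30 min compound. Parental cells lacking TSHR run alongside.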

[2] = target: Thyrotropin receptor (Homo sapiens) (UniProt P16473); experiment: as above; conditions: HEK293 TSHR-CNG cells, membrane potential dye, cAMP; series mostly up to 25.6 µM
Chain of Thyrotropin receptor (Homo sapiens) (P16473 whole entry, looked up): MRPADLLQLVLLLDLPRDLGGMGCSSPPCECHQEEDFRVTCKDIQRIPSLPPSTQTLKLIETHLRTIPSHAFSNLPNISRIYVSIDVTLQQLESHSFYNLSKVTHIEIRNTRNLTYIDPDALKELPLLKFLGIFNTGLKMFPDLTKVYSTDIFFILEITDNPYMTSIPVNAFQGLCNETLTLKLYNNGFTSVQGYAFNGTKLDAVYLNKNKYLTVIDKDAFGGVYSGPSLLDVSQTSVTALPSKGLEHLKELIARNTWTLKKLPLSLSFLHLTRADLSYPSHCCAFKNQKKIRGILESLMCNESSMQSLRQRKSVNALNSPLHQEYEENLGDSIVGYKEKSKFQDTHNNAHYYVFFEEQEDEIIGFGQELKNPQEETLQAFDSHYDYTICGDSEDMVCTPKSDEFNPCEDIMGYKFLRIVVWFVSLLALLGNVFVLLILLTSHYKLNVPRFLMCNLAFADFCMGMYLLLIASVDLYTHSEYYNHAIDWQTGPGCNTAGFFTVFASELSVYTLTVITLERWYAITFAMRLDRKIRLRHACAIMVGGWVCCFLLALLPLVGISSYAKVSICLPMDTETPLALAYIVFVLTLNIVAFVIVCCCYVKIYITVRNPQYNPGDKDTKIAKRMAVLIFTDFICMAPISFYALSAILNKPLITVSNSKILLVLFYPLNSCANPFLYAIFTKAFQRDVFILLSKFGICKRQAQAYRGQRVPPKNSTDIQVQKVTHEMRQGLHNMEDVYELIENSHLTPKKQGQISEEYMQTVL
In short: as §1
Potency is read from the fitted curve at half-maximal effect.

**Q.** For `O=C(COC(=O)C12CC3CC(CC(C3)C1)C2)NCc1ccco1`, which max response [1] is on record?
**A.** -5.29%

**Q.** And the Potency [2]?
**A.** 2 µM (active)

**Q.** What does the source list for `COc1ccc(-c2ccc(-c3noc(C)n3)c(OC)n2)cc1`?
**A.** max response [1]: 8.55%; Potency [2]: inactive

**Q.** With `Cc1ccccc1-c1nc(CN2CCC(C(=O)N3CCN(c4ccccn4)CC3)CC2)c(C)o1` as the compound, how does the max response [1] read?
**A.** 17.1%

**Q.** What about the Potency [2] of the same compound?
**A.** inactive

**Q.** With `O=C1N(c2ccccc2)C2CS(=O)(=O)CC2N1c1ccc(Cl)c(Cl)c1` (centres undefined) as the compound, how does the max response [1] read?
**A.** -23.3%

**Q.** And the Potency [2]?
**A.** inactive

**Q.** What does the source list for `Oc1ccccc1Cn1c(-c2ccccc2O)nc2ccccc21`?
**A.** max response [1]: -14.6%; Potency [2]: 12.6 µM (active)

**Q.** Which max response [1] does the source give for `Nc1ccc2c(c1)COc1ccccc1O2` here?
**A.** -5.76%

**Q.** And the Potency [2]?
**A.** inactive

**Q.** Which results are given for `O=C(Nc1ccc(N2CCOCC2)cc1)C1CC1`?
**A.** max response [1]: 5.07%; Potency [2]: inactive

**Q.** With `CC(=O)Nc1ccc(S(=O)(=O)N(C)c2ccccc2)cc1` as the compound, how does the max response [1] read?
**A.** 4.53%

**Q.** And the Potency [2]?
**A.** inactive

**Q.** Which max response [1] does the source give for `CCc1ccccc1NC1=NCC(=O)N1Cc1ccc(OC)cc1` here?
**A.** -6.12%

**Q.** And the Potency [2]?
**A.** 12.6 µM (active)

**Q.** With `CSc1nc(NC(C)(C)C)nc(Oc2ccc(=O)[nH]n2)n1` as the compound, how does the max response [1] read?
**A.** -2.82%

**Q.** And the Potency [2]?
**A.** inactive

**Q.** With `CCN(c1ccccc1)S(=O)(=O)c1ccc(Oc2ccc(-n3ccnc3)cc2)nc1` as the compound, how does the max response [1] read?
**A.** -1.61%

**Q.** What about the Potency [2] of the same compound?
**A.** inactive

**Q.** Which results are given for `Cc1ccc(C)c(Cn2c(C(C)O)nc3ccccc32)c1` (centres undefined)?
**A.** max response [1]: -2.8%; Potency [2]: 3.98 µM (active)

**Q.** For `Cc1cc(-n2c(C)cc(C(=O)CSc3nnnn3-c3ccc(Cl)cc3)c2C)no1`, which max response [1] is on record?
**A.** 13.5%

**Q.** For `CN1C(=O)N(C)C2(c3ccccc3)Nn3c(s/c(=C/c4ccco4)c3=O)=NC12c1ccccc1` (centres undefined), which max response [1] is on record?
**A.** -0.854%

**Q.** For `Nc1cc(CN2C(=O)c3ccccc3C2=O)cc(Cl)c1O`, which max response [1] is on record?
**A.** 4.5%

**Q.** What about the Potency [2] of the same compound?
**A.** inactive

**Q.** Which results are given for `O=S(=O)(c1ccccc1)N1CCN(C2CCN(Cc3ccccc3)CC2)CC1`?
**A.** max response [1]: 0.84%; Potency [2]: inactive

**Q.** Which max response [1] does the source give for `COc1ccc(C2Nc3ccccc3C(=O)N2Cc2ccco2)cc1COc1ccc(NC(C)=O)cc1` (centres undefined) here?
**A.** 21.9%

**Q.** Which results are given for `O=C(COC(=O)C1c2ccccc2Oc2ccccc21)Nc1ccc2c(c1)OCO2`?
**A.** max response [1]: 8.54%; Potency [2]: 12.6 µM (active)

**Q.** With `O=C(CN(Cc1ccccc1Cl)C(=O)Cn1nnc(-c2cccs2)n1)NCC1CCCO1` (centres undefined) as the compound, how does the max response [1] read?
**A.** 8.66%

**Q.** Which max response [1] does the source give for `CN1C(=O)C2C=CC1C1C(=O)N(c3ccccc3)C(=O)C21` (centres undefined) here?
**A.** 2.29%

**Q.** For `CCOC(=O)C1C(=O)Nc2nc(C)nn2C1c1ccccc1` (centres undefined), which max response [1] is on record?
**A.** -7.34%

**Q.** And the Potency [2]?
**A.** inactive

**Q.** Which max response [1] does the source give for `CCn1c(=O)c(C(=O)CN2CCCc3ccccc32)c(N)n(Cc2ccccc2)c1=O` here?
**A.** -16.6%

**Q.** For `Cc1onc(-c2ccccc2Cl)c1C(=O)Nc1ccc(-n2nncc2-c2ccco2)cc1`, which max response [1] is on record?
**A.** -3.47%

**Q.** And the Potency [2]?
**A.** 12.6 µM (active)

**Q.** With `CCS(=O)(=O)N1CCN(C(C)CCc2ccccc2)CC1` (centres undefined) as the compound, how does the max response [1] read?
**A.** -2.55%

**Q.** For `Cc1cc(Cl)c(S(=O)(=O)Nc2ccc3c(c2)OCO3)cc1OCC(N)=O`, which max response [1] is on record?
**A.** -8.28%

**Q.** What about the Potency [2] of the same compound?
**A.** inactive

**Q.** For `Cc1nc2ccc(Br)cn2c(=O)c1Cl`, which max response [1] is on record?
**A.** -3.12%

**Q.** And the Potency [2]?
**A.** inactive

**Q.** With `c1ccc(-n2cnc3cc(NCc4ccncc4)ccc32)cc1` as the compound, how does the max response [1] read?
**A.** 1.12%

**Q.** And the Potency [2]?
**A.** inactive

**Q.** With `COc1cc(NC(=O)c2cc(-n3cnnc3)ccc2Cl)cc(OC)c1` as the compound, how does the max response [1] read?
**A.** -1.27%

**Q.** With `Cc1ccccc1NC(=O)CSc1nnc(-c2ccoc2C)n1CCc1ccccc1` as the compound, how does the max response [1] read?
**A.** 20.3%

**Q.** Which max response [1] does the source give for `Cn1c(=O)[nH]c(=O)c2c1nc(N1CCCCCC1)n2CCCSc1nc2ccccc2o1` here?
**A.** 12.7%

**Q.** Which max response [1] does the source give for `CCCC(=O)C1=C(SCC)CC(C)(C)C(C(=O)OC)C1=O` (centres undefined) here?
**A.** 9.56%

**Q.** What about the Potency [2] of the same compound?
**A.** inactive

**Q.** Which max response [1] does the source give for `Cc1occc1-c1nnc(SCC(=O)NCc2ccc3c(c2)OCO3)n1CC(C)C` here?
**A.** 9.78%

**Q.** And the Potency [2]?
**A.** 12.6 µM (active)

**Q.** With `CN(Cc1ccco1)C(=O)Cn1c(=O)oc2cc(S(=O)(=O)NCc3ccccc3)ccc21` as the compound, how does the max response [1] read?
**A.** -3.7%

**Q.** And the Potency [2]?
**A.** 12.6 µM (active)

**Q.** With `CCSCCOC(=O)C1=C(C)N(C)C(=O)NC1c1cc(OC)ccc1OC` (centres undefined) as the compound, how does the max response [1] read?
**A.** 7.65%

**Q.** What about the Potency [2] of the same compound?
**A.** inactive

**Q.** What does the source list for `C=CCn1c(NCc2ccc3c(c2)OCO3)nc2ccccc21`?
**A.** max response [1]: 13.4%; Potency [2]: inactive

**Q.** Which results are given for `O=C1CC(c2ccco2)CC2=C1C(c1ccccc1)n1nc(C(F)(F)F)nc1N2` (centres undefined)?
**A.** max response [1]: -7.22%; Potency [2]: 1 µM (active)

**Q.** Which max response [1] does the source give for `COc1ccc(S(=O)(=O)NCCC(=O)NCc2ccc(F)cc2)cc1` here?
**A.** -8.89%

**Q.** And the Potency [2]?
**A.** inactive

**Q.** Which results are given for `Cc1cc(SCNC(=O)c2ccccc2)ncn1`?
**A.** max response [1]: -2.72%; Potency [2]: inactive

**Q.** What does the source list for `CC(=O)N1CCCc2cc(S(=O)(=O)N(CC(C)C)CC(C)C)ccc21`?
**A.** max response [1]: 14.4%; Potency [2]: 12.6 µM (active)

**Q.** Which max response [1] does the source give for `COc1cc2c(N3CCOCC3)cc(O)c(CC(=O)Nc3ccccc3)c2cc1OC` here?
**A.** -10.7%

**Q.** And the Potency [2]?
**A.** inactive

**Q.** For `Cc1cnc(NC(=O)c2ccc3c(c2)C(=O)N(Cc2ccco2)C3=O)s1`, which max response [1] is on record?
**A.** -10.7%

**Q.** What about the Potency [2] of the same compound?
**A.** inactive

**Q.** Which max response [1] does the source give for `Cc1ccccc1-n1nc(C)c2cc(C(=O)N3CCN(S(=O)(=O)c4ccc(F)cc4)CC3)sc21` here?
**A.** -1.22%

**Q.** And the Potency [2]?
**A.** inactive
